# HT1080-NT tox – kills 2HG-producing HT-1080-NT fibrosarcoma cells; HT-1080-NT fibrosarcoma viability, CellTiter-Glo ATP luminescence, 48 h; Potency, µM (doses to about 46.1 µM), for inactives: at the highest dose activity, negative = less viability, most hits filed as cytotoxic; actives 1.6% (n = 360,000); AID 686970;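 further: NT is the 2HG producing partner of a matched IDH1 knockdown line; potency means the concentration at half of the fitted maximal effect; 0% = DMSO-treated cells and -100% = media-only wells without cells; nearly all actives have a fitted effect of over 55% in size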
#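 HT-1080-NT fibrosarcoma cells (2HG-overproducing), 750 cells/well in RPMI with 5% FBS, dosed after 2 h and incubated 48 h at 37C. CellTiter-Glo luminescence normalized to DMSO and no-cell wells; concentration-response curves fitted and classed.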
# HT1080 IDH1KD tx – toxicity to HT-1080 IDH1 knockdown cells (counter line); Potency, µM (doses to about 46.1 µM), for inactives: at the top dose activity, negative = toxicity, usual class: cytotoxic; actives 2% (n = 360,000); HT-1080 IDH1 knockdown viability, ATP luminescence, 48 h;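 further: potency means the concentration at half of the fitted maximal effect; 0% = DMSO wells and -100% = cell-free medium wells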
#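 After a 2 h attachment period, IDH1KD HT-1080 cells took pin-transferred compound for 48 h at 37 °C; ATP-based luminescence after 10 min room-temperature reagent incubation reported viability.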
# TDP1 cell CPT – growth inhibition of DT40 Tdp1-/-;hTDP1 cells with camptothecin (screen for TDP1 inhibitors) | chicken DT40 Tdp1-/-;hTDP1 cells + 20 nM CPT, ATP luminescence, 48 h | AID 686979 | actives 12% (n = 420,000) | Potency, µM (titrated, usually from 46.2 µM), for inactives: at the highest dose activity change, negative = growth inhibition, usual class: inhibitors; further: potency means the concentration at half of the fitted maximal effect; nearly all actives have a fitted effect of over 55% in size
#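 Cell growth measured by CellTiter-Glo luminescence after a minimum 48 h, 37 C compound exposure with 20 nM CPT in Tdp1-knockout DT40 cells stably expressing hTDP1, seeded 400/well; qHTS titration format.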
# TDP1 cell noCPT – qHTS for Inhibitors of human tyrosyl-DNA phosphodiesterase 1 (TDP1): qHTS in cells in absence of CPT. DT40 Tdp1-/- hTDP1 cells, no CPT, ATP luminescence, 48 h. Potency, µM (top dose mostly 46.2 µM), for the others: at the top dose activity change, negative = growth inhibition, most hits filed as inhibitors. actives 15% (n = 420,000). AID 686978, 2013; further: potency means the concentration at half of the fitted maximal effect; nearly all actives have a fitted effect of over 55% in size
#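 Seeded 400 DT40-hTDP1 cells/well (vehicle DMSO, no 20 nM CPT); pinned compounds; ≥48 hr at 37 °C; CellTiter-Glo luminescence as viability measure.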
# uPA generation – cell surface uPA generation inhibition; cell surface uPA generation assay, qHTS; Potency, µM (doses to about 38.3 µM), inactives show at the highest dose activity change, negative = inhibition, actives largely listed as inhibitors; actives 0.31% (n = 330,000); active means well fitted inhibition curve with a large enough effect; inconclusive means small, poorly fitted or top-dose-only effect; inactive means no such curve, though single readings can be large or run the other way; tested in mouse RAW 264.7 cells; further: potency means the concentration at half of the fitted maximal effect; nearly all actives have a fitted effect of over 55% in size
# IL1B secr inh – blocks inflammasome-driven IL-1 beta release | activity change, % at 57.5 µM | actives 4.7% (n = 360,000) | AID 743279 | THP-1 LPS/ATP IL-1B secretion, AlphaLISA, 16 h; hits give low values; in the data active means activity change below about -50%; inconclusive means mostly about -30% to -49%
#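 Secreted IL-1B measured by AlphaLISA bead assay after 16 h compound exposure of THP-1 cells; compounds (final up to 57.5 uM) added 1 h before LPS (250 ng/mL) and ATP (1.25 mM) stimulation; lower signal means less secretion.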
# * marks the source's active call; other numbers are inactive results; ? = inconclusive; / = not tested or not shown; [ ] = remark or other dose. Hits are enriched below; roughly 19% of the tested compounds scored in any of these assays. Unless noted, the call rests on the fitted dose curve; in most records, active means well fitted curve in the direction sought with a large enough effect; inconclusive means small, poorly fitted or top-dose-only effect, or another doubt; inactive means no such curve, though single readings can be large; an effect the other way counts as inactive or inconclusive. Unless noted, on the % scale 0 is the no-effect control and ±100 the full control effect.
SMILES,HT1080-NT tox,HT1080 IDH1KD tx,TDP1 cell CPT,TDP1 cell noCPT,uPA generation,IL1B secr inh
O=C(CN1C(=O)NC2(CCCC2)C1=O)NCc1ccc(Cl)cc1,-2%,-5%,1%,3%,14%,-51*
Cc1ccc(NC(=O)COc2coc(CN3CCN(c4ccccc4)CC3)cc2=O)cc1,-1%,-4%,-29%,21µM*,3%,13
CC12CCC(=O)N1C(C(=O)OCC(=O)Nc1ccc(C(F)(F)F)cc1)CS2 (configuration not stated),1%[9.24 µM],-1%,-17%,-6%,-15%,24
COc1cccc(-c2cnc(C(O)c3cc(C)c(OC)c(C)c3)[nH]2)c1 (configuration not stated),-3%,-6%,-16%,?,/,27
CCN(CC)CCN(C(=O)c1ccc2c(c1)OCCO2)c1nc2c(Cl)cccc2s1,-10%,-17%,18µM*,?,13%,-66*
O=C(c1cccs1)N1C[C@@H](O)[C@H](n2cc(-c3ccc(F)cc3)nn2)C[C@@H]1c1ccccc1,-8%,-10%,18µM*,16µM*,/,9
COc1ccc(C(=O)Nc2ccc3nc(SCC(=O)N4CCCc5ccccc54)sc3c2)cc1,/,/,9.2µM*,18µM*,/,/
Cc1ccc(S(=O)(=O)N2CC(O)C[C@H]2C(=O)OCC(=O)N2CCN(c3ccc(F)cc3)CC2)cc1C (some centres not stated),-12%,-1%,10µM*,4.1µM*,?,14
CCC(CC)NCC(O)COc1ccc(Br)cc1 (configuration not stated),0%,-16%,?,21µM*,-4%,-52*
CCN(CC)c1ccc(NC(=O)/C=C/c2cc(Br)ccc2OC)cc1,0%,1%,?,?,6%,-29
COCc1c(C(=O)N2CCCCCC2)cnn1-c1nccc(-c2cccs2)n1,/,/,-1%,-5%,/,/
O=C(CS(=O)(=O)Cc1ccccc1)c1ccccc1,5%,4%,-28%,-21%,/,5
O=C(CN1CCN(c2ccccn2)CC1)Nc1ccc([N+](=O)[O-])cc1C(=O)Nc1ccccc1F,-8%,-7%,23µM*,7.3µM*,-8%,-2
O=C(CN1CCCCCC1)Nc1ccccc1Cl,-2%,-2%,-7%,-16%,1%,25
CCc1ccc(C2=NN(C(C)=O)C(c3ccco3)C2)cc1 (configuration not stated),-3%,-3%,?,16µM*,-5%,-5
Cc1ccc2ccccc2[n+]1CCCS(=O)(=O)[O-],-1%,7%,-18%,-6%,-6%,0
CNCc1cc(Br)c(OCC(=O)Nc2ccccc2OC)c(OC)c1,?,?,-3%,?,-4%,-62*
CC(Sc1nc2c(c(=O)[nH]1)CCCC2)C(=O)Nc1ccc(Br)cn1 (configuration not stated),9%,8%,23µM*,16µM*,0%,22
Cc1ccc2c(c1)CCCN2CC(=O)N(C)c1c(N)n(Cc2ccccc2)c(=O)[nH]c1=O,5%,-8%,-5%,-4%,0%,23
CCOc1ccc(CCNC(=O)CN2N=C(c3ccccc3)CCC2=O)cc1OCC,/,/,-21%,?,/,/
Cc1cc(NC(=O)CCc2ccc(S(=O)(=O)N3CCOCC3)cc2)n(-c2ccccc2)n1,1%,-11%,12µM*,8.2µM*,-4%,12
CC1(C(=O)Nc2cccc(C#N)c2)CCN1C(=O)c1ccccc1CCc1ccccc1 (configuration not stated),-23%,-22%,?,23µM*,/,-11
O=C(N/N=C\C=C\c1ccc([N+](=O)[O-])o1)c1cccs1,?,13µM*,4.1µM*,3.3µM*,-11%,?
CCc1ccc(N/C(N)=N/c2nc(CSc3ccccn3)cc(=O)[nH]2)cc1,-1%,-5%,15µM*,16µM*,-14%,-7
O=C(C=C(C(=O)c1ccccc1)c1ccccc1)c1ccccc1,-12%,-15%,23µM*,21µM*,-6%,?
Cn1ccc2c(OCC(=O)NCc3ccccc3Cl)cccc2c1=O,/,/,?,18µM*,/,/
O=C(NNCS(=O)(=O)O)c1ccncc1,/,/,2%,0%,/,/
CCCCn1nnnc1C1(C)CCC(=O)N1CCCN1CCOCC1 (configuration not stated),17%,16%,-4%,-1%,/,29

# Screening results from PubChem BioAssay.
